The source of these data is ChEMBL document CHEMBL1961873, “Compounds: GSK PKIS; Assays: Nanosyn kinase panel” (2012).

A word on the inhibition: it is the relative decrease from the control value, in per cent.

For assay [1], the target named is Death-associated protein kinase 1 (Homo sapiens) (UniProt P53355). The following applies: at 1 µM.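 Note: each value is a mean inhibition figure.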
For assay [2], the target named is T1, Serine/threonine-protein kinase DCLK2 (Homo sapiens) (UniProt Q8N568).
T1 sequence (whole entry): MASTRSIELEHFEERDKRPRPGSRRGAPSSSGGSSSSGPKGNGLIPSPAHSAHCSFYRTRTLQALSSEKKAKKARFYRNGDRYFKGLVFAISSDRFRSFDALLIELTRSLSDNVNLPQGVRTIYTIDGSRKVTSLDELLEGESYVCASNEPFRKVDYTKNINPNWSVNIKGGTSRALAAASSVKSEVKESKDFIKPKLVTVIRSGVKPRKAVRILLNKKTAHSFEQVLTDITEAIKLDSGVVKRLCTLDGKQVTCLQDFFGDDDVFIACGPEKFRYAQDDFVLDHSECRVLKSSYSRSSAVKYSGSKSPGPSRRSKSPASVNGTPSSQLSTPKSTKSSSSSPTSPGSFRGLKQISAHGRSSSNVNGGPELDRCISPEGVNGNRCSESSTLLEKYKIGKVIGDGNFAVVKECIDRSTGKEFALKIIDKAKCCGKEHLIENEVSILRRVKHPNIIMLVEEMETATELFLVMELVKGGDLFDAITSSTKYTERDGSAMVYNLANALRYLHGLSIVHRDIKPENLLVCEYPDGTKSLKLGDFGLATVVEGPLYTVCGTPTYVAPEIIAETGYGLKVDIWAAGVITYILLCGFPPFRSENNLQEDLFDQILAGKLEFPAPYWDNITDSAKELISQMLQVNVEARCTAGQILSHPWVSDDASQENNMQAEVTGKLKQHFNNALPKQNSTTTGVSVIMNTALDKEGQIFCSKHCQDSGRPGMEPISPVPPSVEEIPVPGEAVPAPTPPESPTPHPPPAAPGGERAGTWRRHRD
The following applies: at 0.1 µM.

Assay [3] addresses T1, Serine/threonine-protein kinase DCLK2 (Homo sapiens). As to conditions: at 1 µM.
Assay [4] deals with MAP kinase-activated protein kinase 2 (Homo sapiens) (UniProt P49137). As to conditions: at 0.1 µM.
Assay [5] has the same target. The following applies: at 1 µM.
Assay [6] concerns the target MAP kinase-activated protein kinase 3 (Homo sapiens) (UniProt Q16644). The following applies: at 0.1 µM.
Assay [7] shares this target. As to conditions: at 1 µM.
Assay [8] addresses Serine/threonine-protein kinase MARK1 (Homo sapiens) (UniProt Q9P0L2). The following applies: at 0.1 µM.
The target is the same in assay [9]. The following applies: at 1 µM.
Assay [10] concerns the target MAP/microtubule affinity-regulating kinase 3 (Homo sapiens) (UniProt P27448). As to conditions: at 0.1 µM.
Assay [11] has the same target. The following applies: at 1 µM.
Assay [12] has as its target T2, MAP/microtubule affinity-regulating kinase 4 (Homo sapiens) (UniProt Q96L34).
T2 sequence (whole entry): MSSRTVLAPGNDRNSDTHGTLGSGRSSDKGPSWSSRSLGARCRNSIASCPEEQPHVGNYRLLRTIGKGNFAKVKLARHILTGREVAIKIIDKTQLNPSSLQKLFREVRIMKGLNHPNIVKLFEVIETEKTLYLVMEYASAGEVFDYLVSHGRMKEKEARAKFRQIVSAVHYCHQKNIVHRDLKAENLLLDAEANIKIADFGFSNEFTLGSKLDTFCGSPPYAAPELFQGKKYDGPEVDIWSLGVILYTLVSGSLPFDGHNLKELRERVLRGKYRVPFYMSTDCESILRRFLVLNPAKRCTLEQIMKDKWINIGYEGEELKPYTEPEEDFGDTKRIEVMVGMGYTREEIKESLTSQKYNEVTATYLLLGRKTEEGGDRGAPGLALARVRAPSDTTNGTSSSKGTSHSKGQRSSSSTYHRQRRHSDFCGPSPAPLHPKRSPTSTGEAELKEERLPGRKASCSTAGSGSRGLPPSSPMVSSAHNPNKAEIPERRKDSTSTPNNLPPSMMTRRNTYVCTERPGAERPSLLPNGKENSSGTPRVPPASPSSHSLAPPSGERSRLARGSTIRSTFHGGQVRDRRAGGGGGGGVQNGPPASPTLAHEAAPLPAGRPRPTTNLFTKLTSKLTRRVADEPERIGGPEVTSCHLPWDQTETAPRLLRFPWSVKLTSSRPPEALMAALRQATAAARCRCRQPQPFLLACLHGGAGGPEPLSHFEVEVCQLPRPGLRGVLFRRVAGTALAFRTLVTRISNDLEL
The following applies: at 0.1 µM.

For assay [13], the target named is T2, MAP/microtubule affinity-regulating kinase 4 (Homo sapiens). As to conditions: at 1 µM.
The target in assay [14] is Maternal embryonic leucine zipper kinase (Homo sapiens) (UniProt Q14680). The following applies: at 0.1 µM.
Maternal embryonic leucine zipper kinase (Homo sapiens), sequence (Q14680 whole entry, looked up): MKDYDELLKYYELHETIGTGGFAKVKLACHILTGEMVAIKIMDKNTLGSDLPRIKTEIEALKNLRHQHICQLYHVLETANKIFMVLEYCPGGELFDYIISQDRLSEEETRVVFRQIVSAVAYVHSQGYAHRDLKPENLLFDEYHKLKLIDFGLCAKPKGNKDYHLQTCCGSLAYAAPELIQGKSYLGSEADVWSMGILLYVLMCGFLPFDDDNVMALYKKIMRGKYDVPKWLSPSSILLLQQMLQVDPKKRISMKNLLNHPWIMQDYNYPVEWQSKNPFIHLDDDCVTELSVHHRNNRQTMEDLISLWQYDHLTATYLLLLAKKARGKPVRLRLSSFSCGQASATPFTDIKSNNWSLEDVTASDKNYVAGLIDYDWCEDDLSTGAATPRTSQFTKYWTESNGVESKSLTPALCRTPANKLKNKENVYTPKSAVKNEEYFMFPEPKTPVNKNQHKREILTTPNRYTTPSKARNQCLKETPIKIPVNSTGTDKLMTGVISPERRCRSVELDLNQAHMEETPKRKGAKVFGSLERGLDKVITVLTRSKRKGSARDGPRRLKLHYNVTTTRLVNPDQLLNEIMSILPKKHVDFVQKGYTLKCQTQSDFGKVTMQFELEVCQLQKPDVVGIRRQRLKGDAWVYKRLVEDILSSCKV
For assay [15] the target is unchanged. The following applies: at 1 µM.
In assay [16] the target is MAP kinase-interacting serine/threonine-protein kinase 1 (Homo sapiens) (UniProt Q9BUB5). As to conditions: at 0.1 µM.
MAP kinase-interacting serine/threonine-protein kinase 1 (Homo sapiens), sequence (Q9BUB5 whole entry, looked up): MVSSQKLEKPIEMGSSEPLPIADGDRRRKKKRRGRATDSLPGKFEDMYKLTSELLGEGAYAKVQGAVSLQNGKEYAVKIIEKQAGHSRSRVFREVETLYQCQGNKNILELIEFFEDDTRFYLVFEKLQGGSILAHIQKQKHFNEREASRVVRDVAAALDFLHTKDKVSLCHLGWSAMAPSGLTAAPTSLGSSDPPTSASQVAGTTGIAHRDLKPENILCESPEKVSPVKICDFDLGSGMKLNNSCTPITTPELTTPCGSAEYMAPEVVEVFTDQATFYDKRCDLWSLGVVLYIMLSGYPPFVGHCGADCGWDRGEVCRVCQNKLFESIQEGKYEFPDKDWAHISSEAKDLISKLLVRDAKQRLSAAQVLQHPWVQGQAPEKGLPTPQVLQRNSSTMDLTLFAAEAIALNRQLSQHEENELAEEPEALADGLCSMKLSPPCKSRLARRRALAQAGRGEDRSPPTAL
Assay [17] has the same target. As to conditions: at 1 µM.
For assay [18], the target named is MAP kinase-interacting serine/threonine-protein kinase 2 (Homo sapiens) (UniProt Q9HBH9). As to conditions: at 0.1 µM.
MAP kinase-interacting serine/threonine-protein kinase 2 (Homo sapiens), sequence (Q9HBH9 whole entry, looked up): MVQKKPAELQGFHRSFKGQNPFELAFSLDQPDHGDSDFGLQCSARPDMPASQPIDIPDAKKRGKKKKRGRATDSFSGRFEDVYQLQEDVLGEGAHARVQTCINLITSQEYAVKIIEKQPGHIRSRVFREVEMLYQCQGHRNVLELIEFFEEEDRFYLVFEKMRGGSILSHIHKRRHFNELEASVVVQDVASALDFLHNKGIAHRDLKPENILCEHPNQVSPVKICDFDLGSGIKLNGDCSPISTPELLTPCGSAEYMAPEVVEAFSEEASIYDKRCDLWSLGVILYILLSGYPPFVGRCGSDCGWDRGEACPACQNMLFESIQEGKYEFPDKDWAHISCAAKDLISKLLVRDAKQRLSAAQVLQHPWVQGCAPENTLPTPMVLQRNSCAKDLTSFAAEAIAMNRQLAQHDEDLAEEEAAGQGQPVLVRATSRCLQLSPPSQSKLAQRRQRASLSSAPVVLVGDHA
The target is the same in assay [19]. As to conditions: at 1 µM.
Assay [20] deals with Serine/threonine-protein kinase MARK2 (Homo sapiens) (UniProt Q7KZI7). As to conditions: at 0.1 µM.

MAP/microtubule affinity-regulating kinase 3 (Homo sapiens), sequence (P27448 whole entry, looked up): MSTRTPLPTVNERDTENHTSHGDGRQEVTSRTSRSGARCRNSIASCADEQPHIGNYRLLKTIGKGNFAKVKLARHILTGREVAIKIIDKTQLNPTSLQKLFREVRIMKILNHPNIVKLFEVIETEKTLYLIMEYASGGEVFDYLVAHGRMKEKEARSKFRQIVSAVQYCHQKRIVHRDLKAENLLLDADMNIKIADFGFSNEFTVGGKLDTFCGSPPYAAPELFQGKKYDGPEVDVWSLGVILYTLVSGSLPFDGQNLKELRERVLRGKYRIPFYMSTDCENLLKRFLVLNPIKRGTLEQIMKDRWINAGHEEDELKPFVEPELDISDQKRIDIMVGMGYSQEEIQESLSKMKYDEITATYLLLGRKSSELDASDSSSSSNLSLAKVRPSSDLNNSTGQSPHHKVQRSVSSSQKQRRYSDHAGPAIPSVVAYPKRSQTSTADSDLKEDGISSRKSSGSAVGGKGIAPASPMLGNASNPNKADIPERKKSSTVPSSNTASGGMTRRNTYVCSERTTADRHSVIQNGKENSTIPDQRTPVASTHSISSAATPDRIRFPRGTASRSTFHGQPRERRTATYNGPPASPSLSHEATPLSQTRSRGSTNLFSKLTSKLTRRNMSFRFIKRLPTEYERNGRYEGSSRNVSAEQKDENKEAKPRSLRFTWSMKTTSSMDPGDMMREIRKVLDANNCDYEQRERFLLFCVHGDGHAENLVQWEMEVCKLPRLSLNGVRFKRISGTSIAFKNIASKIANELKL
Serine/threonine-protein kinase MARK1 (Homo sapiens), sequence (Q9P0L2 whole entry, looked up): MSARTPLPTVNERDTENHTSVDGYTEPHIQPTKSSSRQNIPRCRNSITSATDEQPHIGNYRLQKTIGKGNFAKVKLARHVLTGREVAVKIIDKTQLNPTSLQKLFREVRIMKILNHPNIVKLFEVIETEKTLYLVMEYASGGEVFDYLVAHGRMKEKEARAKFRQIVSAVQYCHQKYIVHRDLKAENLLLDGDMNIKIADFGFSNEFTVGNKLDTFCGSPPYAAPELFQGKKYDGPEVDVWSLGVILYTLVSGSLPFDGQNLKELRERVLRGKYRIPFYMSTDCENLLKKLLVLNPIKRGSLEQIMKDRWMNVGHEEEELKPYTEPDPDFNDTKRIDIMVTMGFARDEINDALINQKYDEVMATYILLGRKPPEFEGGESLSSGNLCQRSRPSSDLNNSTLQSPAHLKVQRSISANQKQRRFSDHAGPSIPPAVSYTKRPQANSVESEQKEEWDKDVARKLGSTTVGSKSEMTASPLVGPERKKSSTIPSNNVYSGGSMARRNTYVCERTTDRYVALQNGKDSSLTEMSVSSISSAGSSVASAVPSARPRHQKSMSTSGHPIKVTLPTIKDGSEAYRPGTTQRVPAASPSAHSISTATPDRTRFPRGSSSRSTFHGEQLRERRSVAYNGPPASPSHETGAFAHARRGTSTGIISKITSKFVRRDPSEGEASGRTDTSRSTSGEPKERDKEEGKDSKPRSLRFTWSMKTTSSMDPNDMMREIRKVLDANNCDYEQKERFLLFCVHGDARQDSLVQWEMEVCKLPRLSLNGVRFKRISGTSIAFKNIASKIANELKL
MAP kinase-activated protein kinase 3 (Homo sapiens), sequence (Q16644 whole entry, looked up): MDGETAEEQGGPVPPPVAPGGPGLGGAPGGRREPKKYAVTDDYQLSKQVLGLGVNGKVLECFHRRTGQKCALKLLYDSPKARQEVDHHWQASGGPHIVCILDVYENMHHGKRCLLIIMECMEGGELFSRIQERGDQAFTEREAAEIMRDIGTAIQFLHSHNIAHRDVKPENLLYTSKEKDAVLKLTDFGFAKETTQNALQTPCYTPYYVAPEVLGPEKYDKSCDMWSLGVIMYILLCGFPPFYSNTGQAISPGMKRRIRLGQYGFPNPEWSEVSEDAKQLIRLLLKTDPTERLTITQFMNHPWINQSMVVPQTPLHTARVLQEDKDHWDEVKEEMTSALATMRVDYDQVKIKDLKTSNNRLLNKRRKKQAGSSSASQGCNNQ
Death-associated protein kinase 1 (Homo sapiens), sequence (P53355 whole entry, looked up): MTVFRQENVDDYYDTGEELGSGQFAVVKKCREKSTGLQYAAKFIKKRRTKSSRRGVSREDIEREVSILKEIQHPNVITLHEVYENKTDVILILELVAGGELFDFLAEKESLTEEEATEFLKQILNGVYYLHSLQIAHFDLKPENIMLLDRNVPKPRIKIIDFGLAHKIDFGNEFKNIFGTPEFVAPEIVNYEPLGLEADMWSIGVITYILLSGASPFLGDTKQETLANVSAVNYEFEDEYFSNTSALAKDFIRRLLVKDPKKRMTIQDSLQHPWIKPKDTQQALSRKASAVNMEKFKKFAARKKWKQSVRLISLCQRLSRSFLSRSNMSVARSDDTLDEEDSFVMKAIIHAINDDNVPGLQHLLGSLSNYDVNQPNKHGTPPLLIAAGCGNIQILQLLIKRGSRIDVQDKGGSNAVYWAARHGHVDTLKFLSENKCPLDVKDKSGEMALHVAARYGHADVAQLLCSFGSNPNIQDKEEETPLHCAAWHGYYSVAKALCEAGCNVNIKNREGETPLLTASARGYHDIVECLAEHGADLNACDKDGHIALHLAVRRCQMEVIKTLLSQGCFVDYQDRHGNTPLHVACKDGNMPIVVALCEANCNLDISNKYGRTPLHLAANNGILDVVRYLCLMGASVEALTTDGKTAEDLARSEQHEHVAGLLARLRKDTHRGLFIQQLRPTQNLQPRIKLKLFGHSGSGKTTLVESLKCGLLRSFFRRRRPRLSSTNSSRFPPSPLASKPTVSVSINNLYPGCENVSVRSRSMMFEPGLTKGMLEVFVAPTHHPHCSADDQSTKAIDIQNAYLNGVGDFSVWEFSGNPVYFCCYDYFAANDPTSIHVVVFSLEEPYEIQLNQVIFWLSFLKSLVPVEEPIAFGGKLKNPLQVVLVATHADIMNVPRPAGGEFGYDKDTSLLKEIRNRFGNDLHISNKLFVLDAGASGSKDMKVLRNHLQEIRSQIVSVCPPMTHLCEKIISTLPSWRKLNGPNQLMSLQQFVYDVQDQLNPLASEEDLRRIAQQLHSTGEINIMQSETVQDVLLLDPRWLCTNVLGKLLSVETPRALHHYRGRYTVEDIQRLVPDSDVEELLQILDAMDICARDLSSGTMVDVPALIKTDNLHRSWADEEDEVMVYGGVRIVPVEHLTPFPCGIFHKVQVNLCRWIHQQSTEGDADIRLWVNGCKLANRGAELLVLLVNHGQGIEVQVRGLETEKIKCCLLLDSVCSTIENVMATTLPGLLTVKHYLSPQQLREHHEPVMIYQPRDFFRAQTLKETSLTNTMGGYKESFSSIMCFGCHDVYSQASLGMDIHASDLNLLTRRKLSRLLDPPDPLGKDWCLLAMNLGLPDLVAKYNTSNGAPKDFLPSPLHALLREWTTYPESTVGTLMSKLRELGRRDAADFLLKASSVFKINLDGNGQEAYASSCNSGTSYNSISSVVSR

With `Fc1ccc(-c2nc3n(c2-c2ccncc2)CCS3)cc1`, the inhibition was 2.21% in [1]; -0.75% in [2]; -3.53% in assay [3]; 0.87% in [4]; 0.79% in assay [5]; 8.6% in assay [6]. Further, the inhibition in assay [7] is 19.8%; in assay [8] it was 4.51%; in assay [9], 4.67%; in [10] it was 3.87%; in assay [11], -0.12%; in assay [12], 2.4%. Besides, the inhibition in assay [13] was 3.63%; in assay [14] it was 4.86%; in assay [15], 6.72%; in assay [16], 1.57%; in assay [17], 4.14%; in assay [18], -2.37%. Further, the inhibition turned out to be 0.35% in assay [19] and 0.46% in assay [20].

Consider `CS(=O)(=O)CCNCc1ccc(-c2ccc3ncnc(Nc4ccc(OCc5ccccc5)c(Br)c4)c3c2)o1`, for which the inhibition in assay [1] was 2.27%; in [2] it was -2.49%; in [3], -1.71%; in assay [4], 1.3%; in assay [5], 0.14%; in assay [6] it was 3.07%. Also, the inhibition is 2.03% in assay [7]; 1.99% in [8]; 1.61% in assay [9]; 3.89% in [10]; -0.13% in assay [11]; 2.98% in assay [12]. For the same molecule, the inhibition in [13] was 2.37%; in assay [14], 5.3%; in assay [15], 5.37%; in assay [16], 2.72%; in [17], 6.16%; in assay [18] it was 2.36%. Besides, the inhibition stood at 7.73% in assay [19] and 0.23% in assay [20].

With `NCc1ccc(-n2c(-c3nonc3N)nc3cnccc32)cc1`, the inhibition in assay [1] was 9.98%; in assay [2], -0.49%; in assay [3] it was 2.47%; in assay [4] it was 1.78%; in [5], 1.8%; in assay [6], 4.33%. Further, the inhibition in [7] was 4.65%; in assay [8], 6.36%; in assay [9] it was 23.2%; in assay [10] it was 5.76%; in [11] it was 22.6%; in assay [12], 4.49%. In addition, the inhibition in assay [13] was determined as 13.3%; in assay [14], 33.9%; in assay [15], 88.2%; in assay [16], 4.41%; in assay [17], 13.6%; in [18] it was 1.06%. The inhibition came out at 10.1% in assay [19] and 4.09% in assay [20].

`COc1cccc(/C=N/Nc2ncnc3c2cnn3-c2cccc(OC)c2)c1`: the inhibition in assay [1] is -2.35%; in assay [2] it was -0.11%; in assay [3], 1.93%; in assay [4] it was 2.15%; in [5], 2.31%; in assay [6], 2.37%. Moreover, the inhibition in assay [7] was 2.33%; in [8] it was 0.69%; in [9] it was 2.26%; in assay [10], -0.24%; in [11], 0.87%; in [12], 0.94%. Further, the inhibition in assay [13] was 0.58%; in assay [14], 3.83%; in assay [15], 9.57%; in [16] it was 2.02%; in [17] it was 4.36%; in assay [18], -0.25%. Moreover, the inhibition was 2.4% in assay [19] and -5.9% in assay [20].

Take `COc1cc2ncn(-c3cc(OCc4ccccc4C(F)(F)F)c(C(C)=O)s3)c2cc1OC`: the inhibition in assay [1] was 1.98%; in assay [2] it was -1.1%; in [3] it was 1.3%; in assay [4], 1.03%; in [5] it was 0.77%; in [6] it was 3.07%. For the same molecule, the inhibition in assay [7] was found to be 2.6%; in [8] it was 4.34%; in assay [9], 2.61%; in assay [10], 0.67%; in assay [11], 3.71%; in assay [12], 3%. For the same molecule, the inhibition in assay [13] came to 2.91%; in [14], 3.94%; in assay [15], 1.83%; in assay [16], 3.58%; in assay [17], 5.46%; in assay [18], 1.92%. For the same molecule, the inhibition was 4.93% in [19] and -0.07% in assay [20].

On to `O=C1NC(=O)C(c2cccc(Cl)c2)=C1Nc1ccc(Cl)c(C(=O)O)c1`, for which the inhibition in [1] is 3.41%; in assay [2] it was 0.79%; in assay [3], -4.18%; in assay [4], 1.73%; in assay [5], 1.21%; in assay [6], 2.96%. Moreover, the inhibition in [7] was 3.57%; in [8], 2.35%; in assay [9], 3.49%; in [10], 3.32%; in [11] it was 8%; in [12] it was 0.26%. Moreover, the inhibition in [13] was 1.44%; in assay [14], -0.69%; in assay [15] it was 3.67%; in assay [16], 3.32%; in assay [17], 5.32%; in [18] it was 2.61%. Further, the figures for the inhibition in assay [19] and in [20] were 4% and -2.87%, respectively.
